Data reported in PubChem BioAssay (NCI).
About 79,000 compounds went through this panel and 15% of them were active in at least one assay; those are over-represented in the sample as a whole. Unmarked numbers belong to inactive results. The source made the active and inactive calls. Rule as the data show it: active = growth inhibition above about 70%; inactive = the rest. Where a SMILES comes first, the peptide text is derived from it. The star is where a group is joined. Trt = c1ccc(C(c2ccccc2)(c2ccccc2)*)cc1; Cbz = O=C(OCc1ccccc1)*

Columns and labels:
[1] = NCI Yeast Anticancer Drug Screen. Data for the rad50 strain (AID 155);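 also: 0% = growth of vehicle-only cultures of the same strain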; details: S. cerevisiae rad50 strain growth inhibition; at 50.0 µM; stronger effect = higher value
How it was run: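 A DNA repair-deficient yeast mutant serves as the test organism; compound-induced growth inhibition is calculated against vehicle-treated cells.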

[2] = NCI Yeast Anticancer Drug Screen. Data for the mec2-1 strain (AID 157); details: S. cerevisiae mec2-1 strain, at 50.0 µM, stronger effect = higher value
How it was run: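 Yeast mec2-1 mutant treated with compound. Readout: growth inhibition vs vehicle controls.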

[3] = NCI Yeast Anticancer Drug Screen. Data for the sgs1 mgt1 strain (AID 161);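 also: 0% = growth of cultures given vehicle only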; details: S. cerevisiae sgs1 mgt1 strain, at 50.0 µM, stronger effect = higher value
How it was run: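 Inhibition of yeast growth, normalised to vehicle-treated controls, is reported for a strain bearing genetic alterations in DNA damage repair.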

[4] = NCI Yeast Anticancer Drug Screen. Data for the cln2 rad14 strain (AID 165);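 also: 0% = growth equal to vehicle treated cultures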; details: S. cerevisiae cln2 rad14 strain, at 50.0 µM, stronger effect = higher value
How it was run: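 cln2 rad14 yeast strain; compound exposure; growth inhibition read vs vehicle controls.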

[5] = NCI Yeast Anticancer Drug Screen. Data for the bub3 strain (AID 167); details: S. cerevisiae bub3 mutant strain, at 50.0 µM, stronger effect = higher value
How it was run: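 Inhibition values come from growth of compound-treated mutant yeast normalised to vehicle-treated controls.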

[6] = NCI Yeast Anticancer Drug Screen. Data for the mlh1 rad18 strain (AID 175); details: S. cerevisiae mlh1 rad18 strain growth inhibition; at 50.0 µM; stronger effect = higher value
How it was run: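 Yeast w/ defined DNA-repair lesions; compound exposure; growth vs vehicle controls → % inhibition.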

Row | Compound | growth inhibition [1] | growth inhibition [2] | growth inhibition [3] | growth inhibition [4] | growth inhibition [5] | growth inhibition [6]
1 | CCOC(=O)CC(=O)C(=O)NNC1=NCCCN1 | 7.25% | -5.35% | -20.1% | 14.2% | 2.3% | 0.45%
2 | COC(=O)C(CO)NC(=O)C(CSC(c1ccccc1)(c1ccccc1)c1ccccc1)NC(=O)OCc1ccccc1 (configuration not stated) (Cbz-Cys(Trt)-Ser-OMe; configuration not given here) | 76.2% (active) | 68.7% | 78.8% (active) | 78% (active) | 67.2% | 84.2% (active)
3 | CCOc1ccc(Nc2nc(N)nc(N)c2N)cc1 | 2.85% | 10.8% | -8.95% | -13.7% | -20.4% | 3.8%
4 | O=N[O-].O=N[O-].[Co].[NH-]CC[N-]CC[N-]CC[NH-] | 10.4% | 7.2% | 1.9% | 3.65% | 19.6% | 11%
5 | CCOC(=O)C(=O)OCC | 24.9% | -1.05% | -19.1% | -3.7% | 29.8% | 13.8%
6 | CC(C)C(=O)NCCc1ccccc1 | 0% | 0.45% | -3.15% | -26.6% | -0.45% | 2.95%
7 | O=C(NCc1ccccc1)C(c1ccccc1)c1ccccc1 | 1.85% | 4.9% | 2.6% | 5.7% | -9.1% | 0.8%
8 | N#CC1(N)c2ccccc2-c2ccccc21 | 34.8% | 1.95% | 3.4% | 9.65% | 3.65% | 4.8%
9 | CC(C)C(NC(=O)C(Cc1ccc(O)cc1)NC(=O)OCc1ccccc1)C(=O)O (stereo not drawn) (Cbz-Tyr-Val-OH; configuration not given here) | 10.2% | -3.25% | -3.85% | -29.6% | -3.15% | 1.8%
10 | CCN(CCOC(=O)Nc1cccc(C(C)=O)c1)c1ccccc1 | 91.2% (active) | 96.5% (active) | 97.5% (active) | 76.2% (active) | 92.1% (active) | 88.2% (active)
11 | CCCCCCCCCCCCN=Cc1cc(Cc2ccc(O)c(C=NCCCCCCCCCCCC)c2)ccc1O | 85.7% (active) | 80.4% (active) | 91.3% (active) | 84.2% (active) | 83.7% (active) | 96% (active)
12 | NC(=O)NCCCC1NC(=S)N(c2ccccc2)C1=O (configuration not stated) | -3.35% | -4.35% | -3.2% | -2.95% | 23.9% | 34%
13 | Cc1cccc(NC(=O)/C=C/c2ccc(N(CCC#N)CCC#N)cc2C)c1 | 9.15% | 7.25% | -6% | 6.6% | 40.4% | 19.9%
14 | CN1N(c2ccccc2)C(=O)C2=NC=C(C#N)C(=N)C21C (configuration not stated) | 14.9% | 41% | 24.6% | 15.9% | 19.5% | 42.4%
15 | CC(C)(C)C(=O)OCCN(CCOC(=O)C(C)(C)C)C(=O)COC(=O)C(C)(C)C | 31.4% | -0.95% | 21.1% | 20.7% | -3.25% | 20.4%
16 | O=c1[nH]c(=O)c2ncn(C3OC(CO)C(O)C3O)c2[nH]1.O=c1[nH]c(=O)c2ncn(C3OC(CO)C(O)C3O)c2[nH]1.[NH2-].[NH2-].[Pt+2] (configuration not stated) | 3.35% | 33.5% | 41.7% | 3.55% | -8.5% | 40.4%
17 | CCOc1ccc(C(C)c2cc3c(cc2OCCO)OCO3)cc1 (configuration not stated) | 28.6% | 29.2% | 69% | 59.9% | -29.6% | 68.5%
18 | NC(=O)C12OC1(Cl)CCCC2(Cl)Cl (configuration not stated) | 1.05% | -27.9% | 8.5% | 9.05% | 18% | 18.2%
19 | C/C(=N\N=P(c1ccccc1)(c1ccccc1)c1ccccc1)c1ccccc1 | 5.15% | -6.5% | 9.35% | -1.4% | 2.6% | -14.3%
20 | O=C1NCCc2c1sc1ccccc21 | -9.95% | 2.45% | -0.95% | 1.5% | -1.05% | -6.9%
21 | Oc1ccccc1/C=N\Sc1ccc(Br)cc1 | 23.9% | 13.8% | 22% | 4.25% | 3.95% | 17%

Row | Compound | growth inhibition [1] | growth inhibition [2] | growth inhibition [3] | growth inhibition [4] | growth inhibition [5] | growth inhibition [6]
22 | O=C1C2CN(Cc3ccccc3)CC2C(=O)N1c1ccccc1 (configuration not stated) | 1.9% | 13% | 9.25% | -51.8% | -37.7% | 18.2%
23 | O=c1c(SCc2ccc(Cl)c(Cl)c2)c(SCc2ccc(Cl)c(Cl)c2)cnn1-c1ccccc1 | -8.5% | -11.5% | -6.05% | -1.6% | -13.4% | 15.3%
24 | OCCCN1CCCCC1 | -2.7% | -13.6% | 1.05% | 15.8% | -1% | 3.95%
25 | CC(=O)Oc1cc2c(c3ccccc13)CCC2=O | 13.4% | 7.2% | -7.85% | -0.9% | 20.4% | 6.05%
26 | O=C(Cc1nc2ccccc2[nH]c1=O)c1cccnc1 | -0.5% | 8.25% | 13.2% | 1.55% | -4.75% | 16.3%
27 | NC(=S)Cc1ccccn1 | -1.45% | 15.5% | 9.25% | -19.1% | -4.45% | 6.55%
28 | COc1ccc2c(C)cc(N/N=C(\C)C=O)nc2c1 | 19.9% | 19.4% | 18.8% | 11.9% | 10.8% | -9.45%
29 | CC1CC(=O)C2CC(Cl)CCC2(C)C1C (configuration not stated) | -18.1% | -22.6% | -4.6% | -45.4% | -27.4% | -6.05%
30 | CCCC1c2c(cc(=O)[nH]c2O)C(=O)N1Cc1ccccc1 (configuration not stated) | -10.2% | -16.5% | -14.4% | 17.8% | -17.6% | -0.9%
31 | CCCCNC(=O)/C(=C\c1ccccc1)NC(C)=O | 50.1% | 12.1% | 0.85% | -8.45% | 10.9% | -14.2%
32 | COC(=O)C(C(=O)OC)C(c1cccc([N+](=O)[O-])c1)C(N)c1ccccc1 (configuration not stated) | 15.3% | -8.95% | -0.5% | 28.2% | 32.1% | 56.4%
33 | CC(C)S1=C2C(=O)CC(C)(C)CC2=Nc2ccccc21 (configuration not stated) | 7.65% | -0.65% | 2.95% | -1.45% | 15.8% | -27.9%
34 | C/C(=N\NC(N)=S)c1sc(-n2nc(-c3ccccc3)cc2-c2ccccc2)nc1C | 4.65% | -18.2% | 12.2% | 0.25% | 26.6% | 15.7%
35 | O=C(Cc1ccccc1)c1ccccc1C(=O)NCc1ccccc1 | -5.8% | -3.45% | 1.1% | -66.5% | 14.9% | -7.1%
36 | CCSC1=C(SCC)C(=O)C(SCC)=C(SCC)C1=O | -1.25% | 16.1% | 13.9% | -22.4% | -1.65% | 15.4%
37 | CCOC(=O)CS(=O)(=O)C1CCCCC1c1cc(OC)c(OC)c(OC)c1 (configuration not stated) | 3.25% | -3.2% | -5% | -6.7% | 0.6% | 10.4%
38 | Clc1ccc(-c2nc3ccccc3cc2N2CCOCC2)cc1 | 70.5% (active) | 52% | 47.9% | 49.7% | 39.5% | 82.5% (active)
39 | Cn1cnc2cc(NCCO)c([N+](=O)[O-])cc2c1=O | 11.1% | 18.9% | 4.5% | 11.4% | 24.4% | 24.3%
40 | COc1ccc(/C=C2\NC(=S)N(/C=C3\C(=O)Oc4ccccc4C3=O)C2=O)cc1OC | -5.85% | -17.6% | 13.1% | -7.85% | -13.8% | 6.4%
41 | Brc1cccc(-c2nnc(-c3cccc4ccccc34)o2)c1 | 1% | -11.2% | 0.5% | -39.2% | 6.7% | -8.55%
42 | N#CCCN(CCC#N)c1ccc(/C=C2\N=C(c3cc([N+](=O)[O-])ccc3Cl)OC2=O)cc1 | -8.15% | 13.9% | -16.4% | 25% | 4.85% | -7.15%
